# Several values for one entry are separate records, joined by “and”; a condition that tells them apart may be missing. Equal values may be shown once. Records with an inconclusive call do not appear. A call without a number means that no potency is given here. Unmarked numbers belong to inactive results. Activity calls are given as the source filed them. Unless noted, the call rests on the fitted dose curve; in most records, active means well fitted curve in the direction sought with a large enough effect; inconclusive means small, poorly fitted or top-dose-only effect, or another doubt; inactive means no such curve, though single readings can be large; an effect the other way counts as inactive or inconclusive.
# Legend:
# [1] = target: Cellular tumor antigen p53 (Homo sapiens) (UniProt P04637); experiment: Primary qHTS for small molecule compounds that upregulate eGFP-tagged delta133p53alpha (in N-terminal) cells. (AID 2060322); conditions: NCI-H358 eGFP-delta133p53alpha fluorescence, 24 h; activation: hits give high values; further: nearly all actives have a fitted effect of over 75% in size; further: potency means the concentration at half of the fitted maximal effect;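 on activation: cells pre-induced with doxycycline then dosed without doxycycline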
# Cellular tumor antigen p53 (Homo sapiens), sequence (P04637 whole entry, looked up): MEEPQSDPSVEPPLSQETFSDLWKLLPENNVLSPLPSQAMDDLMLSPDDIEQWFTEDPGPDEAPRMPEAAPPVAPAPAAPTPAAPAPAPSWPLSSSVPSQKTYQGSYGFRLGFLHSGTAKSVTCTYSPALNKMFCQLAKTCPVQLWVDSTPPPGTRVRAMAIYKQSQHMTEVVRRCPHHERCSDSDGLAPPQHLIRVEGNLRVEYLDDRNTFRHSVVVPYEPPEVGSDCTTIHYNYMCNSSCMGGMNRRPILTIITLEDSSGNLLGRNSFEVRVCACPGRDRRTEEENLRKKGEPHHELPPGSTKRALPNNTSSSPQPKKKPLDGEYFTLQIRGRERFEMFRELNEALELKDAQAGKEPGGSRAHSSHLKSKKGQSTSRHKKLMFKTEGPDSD
# Method in brief: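 NCI-H358 cells pre-induced 24 h with 10 ng/ml doxycycline for eGFP-delta133p53alpha, plated dox-free and exposed 24 h at 37C to titrated compounds. Fixed, Hoechst-stained; gated GFP peak intensity by laser scanning cytometry, normalized to DMSO (0%) and 57.5 uM 5-azacytidine (100%).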
# [2] = target: Aldehyde dehydrogenase, mitochondrial (Homo sapiens) (UniProt P05091); experiment: qHTS for Inhibitors of the Aldehyde Dehydrogenase Family (ALDH2) Confirmatory screens (AID 2061303; active means well fitted inhibition curve with a large enough effect; title and protocol of this record describe different tests; further: nearly all actives have a fitted effect of over 45% in size); conditions: ALDH inhibition qHTS; series mostly up to 45.4 µM
# [3] = qHTS for Inhibitors of the Aldehyde Dehydrogenase Family (ALDH1A2, ALDH1A3, ALDH2, ALDH3A1) (AID 2061307); conditions: ALDH inhibition qHTS; series mostly up to 50.3 µM; further: nearly all actives have a fitted effect of over 50% in size; on potency: test system not described further here; potency means the concentration at half of the fitted maximal effect
# [4] = target: Aldehyde dehydrogenase, mitochondrial (Homo sapiens) (UniProt P05091); experiment: qHTS for Inhibitors of the Aldehyde Dehydrogenase Family (ALDH2) Primary screen (AID 2061308); conditions: ALDH2 enzyme inhibition qHTS, 1536-well; series mostly up to 56 µM; further: nearly all actives have a fitted effect of over 55% in size; further: potency means the concentration at half of the fitted maximal effect
# [5] = target: Retinaldehyde dehydrogenase 3 (Homo sapiens) (UniProt P47895); experiment: qHTS for Inhibitors of the Aldehyde Dehydrogenase Family (ALDH1A3) Confirmatory screens (AID 2061311); conditions: ALDH inhibition qHTS; series mostly up to 46 µM; further: nearly all actives have a fitted effect of over 60% in size; further: potency means the concentration at half of the fitted maximal effect
# [6] = target: Retinal dehydrogenase 2 (Homo sapiens) (UniProt O94788); experiment: qHTS for Inhibitors of the Aldehyde Dehydrogenase Family (ALDH1A2) Confirmation screens (AID 2061314); conditions: ALDH1A2 enzyme inhibition qHTS confirmation; series mostly up to 45.9 µM; further: nearly all actives have a fitted effect of over 65% in size
# [7] = target: Retinaldehyde dehydrogenase 3 (Homo sapiens) (UniProt P47895); experiment: qHTS for Inhibitors of the Aldehyde Dehydrogenase Family (ALDH1A3) Primary screen (AID 2061315); conditions: ALDH inhibition qHTS; series mostly up to 56 µM; further: potency means the concentration at half of the fitted maximal effect
# [8] = target: Aldehyde dehydrogenase 1A1 (Homo sapiens) (UniProt P00352); experiment: qHTS for Inhibitors of the Aldehyde Dehydrogenase Family (ALDH1A1) Confirmatory screens (AID 2061316); conditions: ALDH inhibition qHTS; series mostly up to 47.3 µM; further: nearly all actives have a fitted effect of over 65% in size
# [9] = BET inhibitor-based combinations targeting novel dependencies in MECOM-rearranged (r) AML: SET-2 cell line (AID 2202231); conditions: SET-2 AML cells viability, CellTiter-Glo luminescence, 48 h; viability: hits give low values, concentration not given here; further: nearly all actives have a fitted effect of over 35% in size; further: potency means the concentration at half of the fitted maximal effect
# Method in brief: (§1)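 Here, 11-point titrations of each agent were applied to 500 seeded cells and incubated 48 hr; CellTiter-Glo signal, scaled against DMSO and empty wells, was integrated as AUC, then Z-scored within the individual line.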
# [10] = BET inhibitor-based combinations targeting novel dependencies in MECOM-rearranged (r) AML: MV-4-11 cell line (AID 2202233); conditions: MV-4-11 AML viability, CellTiter-Glo luminescence, 48 h; series mostly up to 46 µM; further: nearly all actives have a fitted effect of over 45% in size
# Method in brief: (§2)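 Normalized to DMSO and empty-well controls, the luminescence data from CellTiter-Glo after 48 hr drug exposure were fitted across 11 concentrations. Reported metrics are area under the dose-response curve and its Z-transformed form.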
# [11] = BET inhibitor-based combinations targeting novel dependencies in MECOM-rearranged (r) AML: HNT-34 cell line (AID 2202234); conditions: HNT-34 AML viability, CellTiter-Glo luminescence, 48 h; series mostly up to 46 µM; further: nearly all actives have a fitted effect of over 35% in size; further: potency means the concentration at half of the fitted maximal effect
# Method in brief: as §2
# [12] = BET inhibitor-based combinations targeting novel dependencies in MECOM-rearranged (r) AML: AML-191 cell line (AID 2202236; further: nearly all actives have a fitted effect of over 35% in size); conditions: AML-191 viability, CellTiter-Glo luminescence, 48 h; series mostly up to 46 µM
# Method in brief: as §1
# [13] = BET inhibitor-based combinations targeting novel dependencies in MECOM-rearranged (r) AML: AML-194 cell line (AID 2202237; further: nearly all actives have a fitted effect of over 40% in size); conditions: AML-194 (MECOM-r AML) viability, CellTiter-Glo, 48 h; series mostly up to 46 µM
# Method in brief: as §1
# [14] = BET inhibitor-based combinations targeting novel dependencies in MECOM-rearranged (r) AML: OCI-AML3 cell line (AID 2202232); conditions: CellTiter-Glo luminescence, 48 h; Potency: OCI-AML3 viability; series mostly up to 46 µM; further: nearly all actives have a fitted effect of over 35% in size
# Method in brief: as §1
# [15] = target: Retinaldehyde dehydrogenase 3 (Homo sapiens) (UniProt P47895); experiment: qHTS for Inhibitors of the Aldehyde Dehydrogenase Family (ALDH1A3) Validation screen (AID 2061312); conditions: ALDH1A3 enzyme inhibition qHTS validation, fluorescence; series mostly up to 84.7 µM; further: nearly all actives have a fitted effect of over 45% in size; further: potency means the concentration at half of the fitted maximal effect
# [16] = BET inhibitor-based combinations targeting novel dependencies in MECOM-rearranged (r) AML: UCSD-AML1 cell line (AID 2202235); conditions: UCSD-AML1 AML cells viability, CellTiter-Glo, 48 h; series mostly up to 46 µM; further: nearly all actives have a fitted effect of over 40% in size; further: potency means the concentration at half of the fitted maximal effect
# Method in brief: as §2
smiles,measurement,setting,value
Fc1ccc(-c2nc(C3CCNCC3)sc2-c2ccnc(NC3CC3)n2)cc1,Potency,[1],26.9 µM (active)
same,Potency,[2],inactive
same,Potency,[3],inactive
same,Potency,[4],inactive
same,Potency,[5],inactive
same,Potency,[6],inactive
same,Potency,[7],inactive
same,Potency,[8],inactive
N[C@H]1Cc2ccccc2N(O)C1=O,activation,[1],13.7%
same,Potency,[2],inactive
same,Potency,[3],inactive
same,Potency,[4],inactive
same,Potency,[5],inactive
same,Potency,[6],inactive
same,Potency,[7],inactive
same,Potency,[8],inactive
COc1ccc(CC2NCCc3c2[nH]c2ccc(C)cc32)cc1OC (stereo unspecified),activation,[1],5.25%
same,Potency,[2],inactive
same,Potency,[3],inactive
same,Potency,[4],inactive
same,Potency,[5],inactive
same,Potency,[6],inactive
same,Potency,[7],inactive
same,Potency,[8],inactive
COC(=O)N1CC2(CC2)C[C@H](C(=O)NO)[C@H]1C(=O)N1CCN(c2ccccc2)CC1,activation,[1],12.6%
same,Potency,[2],inactive
same,Potency,[3],inactive
same,Potency,[4],inactive
same,Potency,[5],inactive
same,Potency,[6],inactive
same,Potency,[8],inactive
same,viability,[9],112%
same,Potency,[10],inactive
same,Potency,[11],inactive
same,Potency,[12],inactive
same,Potency,[13],inactive
CC1(C)C[C@H]2C=C(C=O)[C@]3(C(=O)O)C[C@]3(C)[C@H]2C1,activation,[1],18.8%
same,Potency,[2],inactive
same,Potency,[3],inactive
same,Potency,[4],inactive
same,Potency,[5],inactive
same,Potency,[6],inactive
same,Potency,[7],inactive
same,Potency,[8],inactive
O=C(O)c1n[nH]c2c1C[C@H]1C[C@@H]21,activation,[1],-8.11%
same,Potency,[2],inactive
same,Potency,[3],inactive
same,Potency,[4],inactive
same,Potency,[5],inactive
same,Potency,[6],inactive
same,Potency,[7],inactive
same,Potency,[8],inactive
O=C1C[C@@H](c2ccc(O)cc2)Oc2cc(O)ccc21,activation,[1],4.3%
same,Potency,[2],inactive
same,Potency,[3],3.02 µM (active)
same,Potency,[4],inactive
same,Potency,[5],12.7 µM (active)
same,Potency,[6],inactive
same,Potency,[8],inactive
COc1ccc(NC(=O)N2CCc3c2ccc2ccccc32)cc1N1CCN(C)CC1,activation,[1],8.59%
same,Potency,[2],inactive
same,Potency,[3],inactive
same,Potency,[4],inactive
same,Potency,[5],inactive
same,Potency,[6],inactive
same,Potency,[8],inactive
C=C1CC[C@@H]2[C@](C)(CO)[C@H](O)CC[C@@]2(C)[C@@H]1CC(=O)C1=CCOC1=O,activation,[1],9.16%
same,Potency,[2],inactive
same,Potency,[3],inactive
same,Potency,[4],inactive
same,Potency,[5],inactive
same,Potency,[6],inactive
same,Potency,[8],inactive
COc1cc(CC2COC(c3ccc(OC4OC(CO)C(O)C(O)C4O)c(OC)c3)C2CO)ccc1O (stereo unspecified),activation,[1],-20.6%
same,Potency,[2],inactive
same,Potency,[3],inactive
same,Potency,[4],inactive
same,Potency,[5],11 µM (active)
same,Potency,[6],inactive
same,Potency,[7],8.91 µM (active)
C[S+](CC[C@H](N)C(=O)[O-])C[C@H]1O[C@@H](n2cnc3c(N)ncnc32)[C@H](O)[C@@H]1O (stereo partly specified),activation,[1],12.3%
same,Potency,[2],inactive
same,Potency,[3],inactive
same,Potency,[4],inactive
same,Potency,[5],inactive
same,Potency,[6],inactive
same,Potency,[7],inactive
same,Potency,[8],inactive
O=c1cc(CN2CCOCC2)occ1OCCCCCSc1ccnc2cc(C(F)(F)F)ccc12,activation,[1],-4.65% and 8.33%
same,Potency,[2],inactive
same,Potency,[3],22.5 µM (active)
same,Potency,[4],inactive
same,Potency,[5],inactive
same,Potency,[6],inactive
same,Potency,[7],inactive
same,Potency,[14],inactive
NCc1ccc(OCCCc2sc(-c3ccc4c(c3)/C(=N/Nc3nc5ccccc5s3)CCC4)nc2C(=O)O)cc1,activation,[1],7.64%
same,Potency,[2],inactive
same,Potency,[3],inactive
same,Potency,[4],31.6 µM (active)
same,Potency,[5],14.2 µM (active)
same,Potency,[15],7.08 µM (active)
same,Potency,[6],inactive
same,Potency,[9],0.332 µM (active)
same,Potency,[14],inactive
same,Potency,[11],0.166 µM (active)
same,Potency,[16],0.209 µM (active)
CCC(C)C(N)C(=O)NCCN1CCOCC1 (stereo unspecified),activation,[1],23%
same,Potency,[2],inactive
same,Potency,[3],inactive
same,Potency,[4],inactive
same,Potency,[5],inactive
same,Potency,[6],inactive
same,Potency,[7],inactive
same,Potency,[8],inactive
NC(=O)c1cccc(-c2cc(OC(=O)NC3CCCCC3)ccc2O)c1,activation,[1],7%
same,Potency,[2],inactive
same,Potency,[3],10.1 µM (active)
same,Potency,[4],inactive
same,Potency,[5],inactive
same,Potency,[7],inactive
COc1cccc(OC)c1C(=O)N[C@@H]1C(=O)N2[C@@H]1SC(C)(C)[C@@H]2C(=O)O,activation,[1],-33.3% and -3%
same,Potency,[2],inactive
same,Potency,[3],inactive
same,Potency,[4],inactive
same,Potency,[5],inactive
same,Potency,[6],inactive
same,Potency,[7],inactive
same,Potency,[8],inactive
C=CC(=O)N1CCCN(c2cc(NCCC(=O)O)nc(-c3ccccn3)n2)CC1,activation,[1],9.67%
same,Potency,[2],inactive
same,Potency,[3],inactive
same,Potency,[4],inactive
same,Potency,[5],inactive
same,Potency,[7],inactive
Oc1ccc(CC2NCCc3cc(O)c(O)cc32)cc1 (stereo unspecified),activation,[1],-12.9%
same,Potency,[2],inactive
same,Potency,[3],inactive
same,Potency,[4],inactive
same,Potency,[5],inactive
same,Potency,[6],inactive
same,Potency,[8],inactive
CN1CCN(C2=Nc3ccccc3Nc3ccc(O)cc32)CC1,activation,[1],1.91%
same,Potency,[2],inactive
same,Potency,[3],inactive
same,Potency,[4],inactive
same,Potency,[15],inactive
same,Potency,[6],inactive
same,Potency,[8],inactive
CC(C(=O)O)c1ccc2c(c1)CC(=O)c1ccccc1S2 (stereo unspecified),activation,[1],0.619% and -1.69% and -1.43%
same,Potency,[2],inactive
same,Potency,[3],inactive
same,Potency,[4],inactive
same,Potency,[5],inactive
same,Potency,[7],inactive
same,Potency,[8],inactive
same,viability,[9],114%
same,Potency,[10],inactive
same,Potency,[16],inactive
same,Potency,[12],inactive
same,Potency,[13],inactive
